Measurements taken from PubChem BioAssay AID1508600 (Functional Genomics Laboratory (NCATS/FGL), 2020).
Hit rate of the full screen: of about 53,000 sequences, about 3,700 (7%) were called active. This is one part of a sample in which actives are shown more often than they occur. Values without a mark were called inactive.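 The calls were made as follows: active = gene knockdowns whose robust z-score for IL-1 alpha signal is at least 2 or at most -2, so actives lie on both sides; inactive = the rest.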

test: Components of the Cytosolic LPS Sensing Pathway: Gene Identification via Genome-wide siRNA Screen; conditions: RAW264.7 macrophages, IL-1a HTRF, actives lie on both sides, screened at 100 nM (by protocol), cells primed 5 h with Pam3CSK4 first;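 also: robust z of the log signal after scaling to non-targeting control siRNA wells of the plate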
Method in brief: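 IL-1a HTRF of supernatants after 24 hour LipidA transfection of Pam3CSK4-primed (5 hours) RAW264.7 cells, 48h post-siRNA transfection (100 nM). Scores: percent of plate negative-control median, then log-based robust z-score.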

Sequence	z-score
GCAAUAGGCAAUCUGGGAUTT against Olfr52	0.504
GCAGUGUCGCAUUACAUCGTT against Sec16a	3.45 (active)
CCUAUCUCUUAGCAAAGAUTT against 2010003K11Rik	2.87 (active)
GGAACAAUGGGUUCAUUUUTT against Ifi203	0.136
GCAUUCAAUCUGCAGAGGGTT against Olfr888	-2.48 (active)
GGAGCUGUGCAAGAGGAAATT against Wnt16	1.01
GGGCCAACCCAGAAAAACATT against Plekha7	-0.515
GCCAUUCUCCAACAAUCGATT against Evc	-1.69
CGAUUCAAGGUAACAUAGATT against Esrrg	1.66
GGAGUUUCAGCAGUCGUGATT against Prkrip1	-0.94
GAUCAACCUGAGCUCCAGUTT against Olfr25	2 (active)
CGGCACCAGUGUUCUAUUGTT against Ddi2	1.91
GGAACUAAUGUGCAGGAGGTT against Suclg2	0.459
GGAUAGUUUGGUAAUGAAATT against Cds1	-0.748
GGAGGCCAAAGGACUGAUCTT against Hectd4	1.56
GGGUAGGAGGAAAGUGUUCTT against Olfr1093	1.55
GGUCUUCUGAAGAUGGCGUTT against Pja2	1.39
GAAAUUAGAACAACUUUGGTT against 3830403N18Rik	0.442
GCGUGUUCGCUUCUUGCUATT against Trub2	-0.614
GGGAGGGAUGCAGUAAAUGTT against Acaa1a	-0.337
GGAGUAUUCAACAUUUGUATT against Trim11	-0.523
CGAAUGCUUAUUUAGGUUGTT against Kpna4	-0.387

Sequence	z-score
GGGUACAUCUAACUUGAAUTT against Tnfrsf10b	-0.411
GCCAUCACAAUUCUAAUCCTT against Vmn2r123	-1.54
CGCAGUUCAUCGCAUGAUUTT against Arhgef12	0.611
GGAAACCCAGAGCAGCAGATT against Tdg	-1.01
GCUCUGUUACUAUUUGAAUTT against Cts6	0.137
GGUCCUUCAACGGAAGGGATT against Tagap	0.196
CGUGAUUGAAUCUCAGGAGTT against Spata24	-2.14 (active)
GCAGACUCCCAUGUGGAUUTT against 1700067K01Rik	1.96
GGCAGGAAUCUAUAUUAAUTT against Slc17a3	0.48
GGCGGAAAAAAAAGUAAUATT against Crebzf	0.926
GGUCUUAAGGAGAAAUGAATT against Cbln2	-0.48
GCUAAUAAUGGUCAAAGCCTT against Prrt3	-0.963
GGCACAGAAGAAUGAGAGATT against Schip1	0.217
GGCUGAUGGAAGAAUAUGATT against Actn2	-2.2 (active)
GGAGAAGAGAUCCCUGAACTT against Neurod2	-0.491
GGAUCGAUCUGACAUCAAATT against Epyc	-0.31
GGAGAAUGACUAGGUAAUCTT against A130010J15Rik	1.27
GGAGGAUGGCUUUACCGCATT against Mib2	-1.64
CCCGAAUUGACAACAUCGUTT against Olfr855	0.566
GGCUUAUCAUACCUGGUUGTT against Olfr691	0.404
GGAUCUCUCUUUCCUCCUCTT against Gli1	0.0792
GGCCAACAAUAUAAAAGACTT against Pus3	-0.641

Sequence	z-score
CCUGGUCACUCCAAACCCATT against Zfp950	-2.11 (active)
GGAUCAAAUUCUACCUUAGTT against Tbc1d5	-0.595
GCAACAAUAAAUCGUACAGTT against Nupr1	0.246
CCACAUCUUUGACGAGUACTT against Rgs16	-0.145
GGUCUGGAUGCUUUAGAAUTT against Fam114a1	-0.373
GCCGCAUUGAGUACAUGGUTT against Ap1m1	1.9
GGAGCUUGACAUUCUGGAATT against Tmco4	0.766
GCUGAGUCCAUGUCUGUUGTT against Coro2a	-0.119
GCCAGUACUCUGCUUGUGATT against Naif1	-1.64
GCUUGCUUCGCCUACAUUGTT against Slc46a3	-0.501
CGGCAAUGUGACUAACAUCTT against Nrros	0.76
GGCCAGAUGACCUUGUCAUTT against Sult1e1	-1.23
GGACUUUUUCACUUUCAAATT against Ugt1a5	-0.198
CCAUAUGAUAAGCAUAAGCTT against Zfp449	0.149
GCUAAAAGGCUACGGGAGUTT against Bhlhe23	-0.266
CGGUGGCAAAAUGAGAAGUTT against Cd79a	-0.142
GCGGAACUUUCAUUGCUGGTT against Rabggta	1.85
GGCUUUGAGAGUUUGUCACTT against 2410004B18Rik	-1.62
GGGAUGUAUUAGUGAAAGGTT against Dmpk	0.368
GGAACUGGACUUAUUCCACTT against Wnt5b	0.652
CCUGCUACAAGUAUCUCAATT against Fdft1	2.85 (active)
UAGGAGAUAUCUGCUACCGTT against Fbxw16	-2.53 (active)

Sequence	z-score
GGUAUUGGGCCAUUGGUUGTT against Mapkapk3	0.705
GGGCGGAGCAUUUUUCUUGTT against Ube2d2b	0.483
CCCGACCUCAACAUUUGUATT against Bmp2k	-0.265
GGUAUAUGGUGGGAACUUUTT against Bnipl	2.04 (active)
GGAAAUGCUACUGCUUGGATT against 1700030K09Rik	1.2
GGAAAACCUUGGACAGGAGTT against Olfr876	-0.267
GCCCAGCUCAAAUCUCCAUTT against Defb41	1.05
GGAGCAUUGCUCUUCUUCATT against Get4	-0.073
GCCCUGGAUCAUUGAGUGATT against Atp2b1	0.749
GGCUUUGAAACAUAAGAACTT against Zfp472	-0.553
GGAUCUCAUACAGAAUCCGTT against Haus4	0.216
GGAUAACAGAGAUUUCUCCTT against Il15ra	0.0534
GGUCAAAAGACUGUACAUATT against Timm8a2	2.07 (active)
GGCUGUUUUACAUCAUCCCTT against Ust	-0.227
GGGAUGAGUACAAGAAAAATT against Nsun3	-0.927
GCCUUCAUGGGAUUUGUCUTT against Opn1sw	-0.498
GCUACCUCUUGCAUGGGAGTT against Bivm	-0.0737
GCCAGGAAACGACAAUAAATT against Slc5a11	0.731
GGAAACUUCUUCCCGGUUGTT against Gsdmc	1.16
GACUUCAGACAAAUAGUGCTT against Lce1i	-1.24
CGACGAAGUGGUCGGAAUUTT against Cryzl1	2.1 (active)
GGAGAAACUCUUCAGGCUUTT against Tceal8	-2.19 (active)

Sequence	z-score
GGAACUGCCAUUGUAUGGGTT against Myo1g	-0.568
CCAGACAUUUGAUAGCCAUTT against Fam241a	-1.42
GGGCCCGAUGAAGCAAAAATT against Hnrnpr	-1.49
GGAUACAGAAGGUUUUCUUTT against Abcd4	-0.137
GGACAGUUUACUCCAGAUATT against Foxc1	2.84 (active)
GGGAAUCACCCUGAGAAAGTT against Ccndbp1	-0.269
GGCCAAAUGACUGAGAUUGTT against Rcan3	1.35
GGAUAUCCGUGAGAUUUCATT against Timm9	3.7 (active)
GGAAAAUGUCCCACUUUUATT against Olfr70	-0.926
GGCAGAAUAUGAGUUUGAUTT against Camk1d	-0.161
GGCCCAACCUUGGAUCUUUTT against Nudt22	0.751
GUCCAGAGUGACCACAUUUTT against Pemt	-0.471
GCUAGUACUAUUACCUGCUTT against Enkd1	2.17 (active)
CCAGAGUAAUUCAUCAUACTT against Agxt	0.172
CCUAGAAAGAGGACUCAGATT against Abhd12	-0.293
GGAGUCACCAGACUUGUGUTT against Svs3b	0.637
GGUGGUUGGAGUACUCAAGTT against Capza1	-2.53 (active)
CGUGCAUCCCUAUAUCCUATT against Panx2	0.343
GGCUGUCAUACUUUCAGGGTT against Hyal5	2.51 (active)
